{"source": "PubChem BioAssay (NCATS)", "note": "Inconclusive results are not listed. The source made the active and inactive calls. The call rests on the fitted dose curve; in most records, active means well fitted cell-killing curve with a large enough effect; inconclusive means small, poorly fitted or top-dose-only effect; inactive means flat fitted curve, though single readings scatter. Potency means the concentration at half of the fitted maximal effect."}
{"test": "qHTS of pediatric cancer cell lines to identify multiple opportunities for drug repurposing: Primary screen for RD cells (AID 1347104); further: nearly all actives have a fitted effect of over 55% in size", "details": "RD rhabdomyosarcoma viability, CellTiter-Glo luminescence, 48 h; series mostly up to 46 µM; activity change, negative = cytotoxic: at the top concentration", "text": "Drug repurposing or repositioning has been offered as a strategy for drug development in oncology programs. This approach has special potential for childhood cancers and other rare or orphan diseases, where the expected return on new drug development has been a disincentive to pharmaceuticals. […] In this project we exploit the poly-pharmacology of drugs to discover new indications via phenotypic screening of a panel of 19 well-characterized cell lines derived from solid tumors seen in children and adolescents. The goal is to identify approved drugs with previously unrecognized anticancer properties that has the potential to reveal new mechanisms and biological processes involved in carcinogenesis or drug resistance. We employed a titration-based paradigm (quantitative high-throughput screening or qHTS), where all compounds were tested at multiple concentrations for their effect on cell viability. Concentration-response curves (CRCs) were derived directly from the primary screen, and both potency and efficacy values were used to identify compounds with robust bioactivity profiles. We screened the NIH Chemical Genomics Center (NCGC) Pharmaceutical Collection (NPC) and Mechanism Interrogation Plate (MIPE) small molecule collections of approved and investigational compounds against these cell lines; and measured metabolically active cells after 48 hours of compound treatment as a proxy for cell viability. […] Assay Submitter: Nathalia J. Martinez, National Center for Advancing Translational Sciences, National Institutes of Health, Rockville, MD, USA; email: natalia.martinez@nih.gov Shen, M et al. Quantitative high-throughput phenotypic screening of pediatric cancer cell lines identifies multiple opportunities for drug repurposing. Oncotarget 2017 Dec 19;9(4):4758-4772. PMID 29435139.\nThe cells were obtained from University of North Carolina (UNC), Pediatric Preclinical Testing Program (PPT), and Coriell Institute (CI). qHTS cell viability assay: Cells were assayed in growth media at a density of 500-1,000 cells/well. Five microliters of cells were dispensed into 1,536-well, white, solid-bottom, TC-treated plates (Greiner Bio One) using a multidrop dispenser and incubated at 37 degrees C, 5% CO2, under a humidified atmosphere for 5 hours. Twenty-three nanoliters of compounds and controls (neutral control DMSO or positive control bortezomib at final concentration of 2.3 µM) were subsequently transferred by Kalypsys pintool. For primary screens, the MIPE collection was tested at 11-point dilutions (final concentrations range from 0.78 nM to 46 µM) and the NPC collection at 8-point dilutions (final concentrations range from 0.59 nM to 46 µM). Compounds tested in follow-up screens were assayed at 11-point dilutions. Cells were incubated for 48 hours, followed by addition of 3 µL of CellTiter-Glo (Promega). After a 15 min incubation at room temperature, samples were analyzed for luminescence intensity using a ViewLux High-throughput CCD imager equipped with clear filters."}
{"smiles": "NC(=Nc1ccccc1)Nc1ccccc1", "Potency": "inactive"}
{"smiles": "CCCC(C(=O)OCCN(CC)CC)(c1ccccc1)c1ccccc1", "Potency": "29.9 µM (active)"}
{"smiles": "C#CCN(C)CCCOc1ccc(Cl)cc1Cl", "activity change, negative = cytotoxic": "2.83% (inactive)"}
{"smiles": "CCn1nc(C(=O)O)c(=O)c2cc3c(cc21)OCO3", "activity change, negative = cytotoxic": "13.9% (inactive)"}
{"smiles": "CC(=O)OCC1=C(C(=O)O)N2C(=O)[C@@H](NC(=O)Cc3cccs3)[C@H]2SC1", "activity change, negative = cytotoxic": "24.5% (inactive)"}
{"smiles": "CC(=O)[C@@]1(O)CC[C@H]2[C@@H]3CCC4=CC(=O)CC[C@]4(C)[C@H]3CC[C@@]21C", "activity change, negative = cytotoxic": "-3.06% (inactive)"}
{"smiles": "CCN1CCc2nc(N)oc2CC1", "activity change, negative = cytotoxic": "8.28% (inactive)"}
{"smiles": "C[C@H](CS)C(=O)N1CCC[C@H]1C(=O)O", "activity change, negative = cytotoxic": "0.871% (inactive)"}
{"smiles": "C[N+](C)(C)CCOC(=O)CCC(=O)OCC[N+](C)(C)C", "activity change, negative = cytotoxic": "14.1% (inactive)"}
{"smiles": "NC(N)=NC(=O)Cc1c(Cl)cccc1Cl", "activity change, negative = cytotoxic": "-1.15% (inactive)"}
{"smiles": "CN1C(=O)CC[C@H]1c1cccnc1", "activity change, negative = cytotoxic": "11.8% (inactive)"}
{"smiles": "CCN(CC)CC(=O)Nc1c(C)cccc1C", "activity change, negative = cytotoxic": "1.27% (inactive)"}
{"smiles": "CN(C)C(=O)Oc1cccc([N+](C)(C)C)c1", "activity change, negative = cytotoxic": "7.45% (inactive)"}
{"smiles": "CN(C)CCN(Cc1cccs1)c1ccccn1", "activity change, negative = cytotoxic": "6.52% (inactive)"}
{"smiles": "CC(C)[N+](C)(CCOC(=O)C1c2ccccc2Oc2ccccc21)C(C)C", "activity change, negative = cytotoxic": "1.38% (inactive)"}
{"smiles": "CC(C)(C)c1ccc(C(=O)CCCN2CCC(OC(c3ccccc3)c3ccccc3)CC2)cc1", "Potency": "21.1 µM (active)"}
{"smiles": "NC(Cc1ccc(Cl)cc1)C(=O)O", "note": "(stereo not given)", "activity change, negative = cytotoxic": "7.62% [at 0.597 µM] (inactive)"}
{"smiles": "CCOC(=O)c1cnc2c(cnn2CC)c1NN=C(C)C", "activity change, negative = cytotoxic": "9.9% (inactive)"}
{"smiles": "CN(C)[C@@H]1C(=O)C(C(N)=O)=C(O)[C@@]2(O)C(=O)C3=C(O)c4c(O)ccc(Cl)c4[C@@H](O)[C@H]3C[C@@H]12", "activity change, negative = cytotoxic": "3.58% (inactive)"}
{"smiles": "C[N+](C)(C)CCCCCCCCCC[N+](C)(C)C", "activity change, negative = cytotoxic": "18.9% (inactive)"}
{"smiles": "CN1CCN(CC(=O)N2c3ccccc3C(=O)Nc3cccnc32)CC1", "activity change, negative = cytotoxic": "6.71% [at 4.84 µM] (inactive)"}
{"smiles": "CC(C)NNC(=O)c1ccncc1", "activity change, negative = cytotoxic": "7.69% (inactive)"}
{"smiles": "C[N+](C)(C)CCOC(N)=O", "activity change, negative = cytotoxic": "12.6% (inactive)"}
{"smiles": "CC(=O)[C@]1(O)Cc2c(O)c3c(c(O)c2[C@@H](O[C@H]2C[C@H](N)[C@H](O)[C@H](C)O2)C1)C(=O)c1ccccc1C3=O", "Potency": "1.06 µM (active)"}
{"smiles": "O=C1CC2(CCCC2)CC(=O)N1CCCCN1CCN(c2ncccn2)CC1", "activity change, negative = cytotoxic": "3.22% (inactive)"}
{"smiles": "CCO/C([O-])=N/c1c[n+](N2CCOCC2)no1", "activity change, negative = cytotoxic": "2.72% (inactive)"}
{"smiles": "CCCNC(C)C(=O)Nc1ccccc1C", "note": "(stereo not given)", "activity change, negative = cytotoxic": "14.6% (inactive)"}
{"smiles": "NS(=O)(=O)c1cc2c(cc1Cl)NC(C1CC3C=CC1C3)NS2(=O)=O", "note": "(stereo not given)", "activity change, negative = cytotoxic": "19.4% (inactive)"}
{"smiles": "NC1=NCC2c3ccccc3Cc3ccccc3N12", "note": "(stereo not given)", "activity change, negative = cytotoxic": "-13.3% (inactive)"}
{"smiles": "Nc1ncn([C@@H]2O[C@H](CO)[C@@H](O)[C@H]2O)c(=O)n1", "Potency": "8.41 µM (active)"}
{"smiles": "CSc1ccc(C(=O)c2[nH]c(=O)[nH]c2C)cc1", "activity change, negative = cytotoxic": "13.8% (inactive)"}
{"smiles": "CN1C[C@H](C(=O)N[C@]2(C)O[C@@]3(O)[C@@H]4CCCN4C(=O)[C@H](Cc4ccccc4)N3C2=O)C[C@@H]2c3cccc4[nH]cc(c34)C[C@H]21", "activity change, negative = cytotoxic": "-27.2% (inactive)"}
{"smiles": "CCCN1C[C@H](CSC)C[C@@H]2c3cccc4[nH]cc(c34)C[C@H]21", "activity change, negative = cytotoxic": "0.267% (inactive)"}
{"smiles": "Cc1cc(C)c(/C=C2\\C(=O)Nc3ccccc32)[nH]1", "activity change, negative = cytotoxic": "-19.7% (inactive)"}
{"smiles": "C=CCc1ccccc1OCC(O)CNC(C)C", "note": "(stereo not given)", "activity change, negative = cytotoxic": "-4.01% (inactive)"}
{"smiles": "NC(=O)c1ncn([C@@H]2O[C@H](CO)[C@@H](O)[C@H]2O)c1O", "activity change, negative = cytotoxic": "4.11% (inactive)"}
{"smiles": "c1ccc2c(c1)CCCC2C1=NCCN1", "note": "(stereo not given)", "activity change, negative = cytotoxic": "8.85% (inactive)"}
{"smiles": "Brc1c(NC2=NCCN2)ccc2nccnc12", "activity change, negative = cytotoxic": "-6.42% (inactive)"}
{"smiles": "CCNC(=O)N1CCN(CCCC(c2ccc(F)cc2)c2ccc(F)cc2)CC1", "activity change, negative = cytotoxic": "-11.5% (inactive)"}
{"smiles": "CN1CCN(C2=Nc3ccccc3Oc3ccc(Cl)cc32)CC1", "activity change, negative = cytotoxic": "-14.4% (inactive)"}
